Source: PubChem BioAssay
Activity calls are given as the source filed them.

Tests used:
[1] = target: Albumin (Bos taurus) (UniProt P02769); assay: bovine serum albumin binders on microarray, profiling panel, artefact control for SMM control protein annotation, biochemical, small-molecule microarray, Alexa647 label, 635/667 nm fluorescence (AID 1118); details: BSA-A647 binding, fluorescence 635 nm, higher = more signal;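 further: score merges 667 nm emission intensity and signal-to-noise per printed compound spot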
Albumin (Bos taurus), sequence (P02769 whole entry, looked up): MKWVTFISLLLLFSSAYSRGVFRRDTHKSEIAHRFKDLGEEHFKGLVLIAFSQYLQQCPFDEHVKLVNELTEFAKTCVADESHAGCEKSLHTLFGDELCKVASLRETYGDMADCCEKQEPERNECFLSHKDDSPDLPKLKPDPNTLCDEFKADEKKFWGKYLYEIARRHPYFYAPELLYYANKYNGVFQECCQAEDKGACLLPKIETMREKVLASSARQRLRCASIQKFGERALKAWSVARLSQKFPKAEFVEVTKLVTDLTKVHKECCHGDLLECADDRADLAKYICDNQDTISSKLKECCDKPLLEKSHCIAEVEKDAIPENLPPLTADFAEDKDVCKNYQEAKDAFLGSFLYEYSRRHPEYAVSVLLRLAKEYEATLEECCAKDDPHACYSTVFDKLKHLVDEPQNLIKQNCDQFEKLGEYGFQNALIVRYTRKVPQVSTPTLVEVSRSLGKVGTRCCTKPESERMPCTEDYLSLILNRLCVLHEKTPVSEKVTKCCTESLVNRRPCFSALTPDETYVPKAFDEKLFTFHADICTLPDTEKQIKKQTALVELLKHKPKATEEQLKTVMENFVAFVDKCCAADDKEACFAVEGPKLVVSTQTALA

[2] = small-molecule microarray binders of probe aXIP, primary screen, biochemical, NeuroSMM set, 635/667 nm fluorescence (AID 1119); details: higher = more signal, called active from +8 up or from −8 down;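 further: probe is the protein aXip251-270 applied at 1 µg/mL to compound-printed slides; binding of probe to printed compounds measured as 667 nm fluorescence plus signal to noise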
[3] = small-molecule binders of probe aNOTCH3, primary screen, biochemical, small-molecule microarray, 635/667 nm fluorescence (AID 1120); details: higher = more signal;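 further: probe is a biotin-tagged antibody raised against NOTCH3 rather than NOTCH3 protein; score merges spot fluorescence near 667 nm with spot signal to noise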
[4] = small-molecule binders of probe aNOTCH2, primary screen, biochemical, small-molecule microarray, 635/667 nm fluorescence (AID 1121); details: higher = more signal;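 further: score merges feature fluorescence read at 667 nm with its signal to noise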
[5] = target: Carbonic anhydrase 2 (Homo sapiens) (UniProt P00918); assay: CAII small-molecule binders, profiling panel, biochemical, small-molecule microarray, Alexa647-labelled CAII (AID 1122); details: CAII-A647 binding fluorescence, higher = more signal
[6] = COS7 lysate on small-molecule microarray, probe aHis, 635 nm (AID 1123); details: COS7 cell lysate, fluorescence, higher = more signal;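 further: z-score combines 667nm fluorescence intensity with signal-to-noise per printed compound spot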
[7] = compound binding in COS7 lysate, probe aLAP1, primary screen, cell lysate, small-molecule microarray (AID 1124); details: probe aLAP1, fluorescence, higher = more signal;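 further: lysate comes from COS7 cells expressing LAP1 and is applied at 0.3 µg/mL; score merges spot fluorescence near 667 nm with signal-to-noise over triplicate slides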
[8] = tested on: Sam68 (KHDRBS1); assay: Sam68 small-molecule binders, primary screen, biochemical, small-molecule microarray, 635 nm fluorescence (AID 1125); details: small-molecule microarray binding, higher = more signal;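 further: score merges 667 nm channel intensity with signal to noise over triplicate slides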
[9] = tested on: Chordin-like protein 2 (CHRDL2); assay: CHRDL2 small-molecule binders, primary screen, biochemical, small-molecule microarray, 635 nm fluorescence (AID 1126); details: small-molecule microarray binding, fluorescence 635 nm; higher = more signal;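 further: printed compound slides probed with Chrdl2 protein at 4 µg/mL for 1 h at 4 C; score merges 667 nm emission intensity with signal to noise over three replicate slides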
[10] = target: Concanavalin-A (Canavalia ensiformis) (UniProt P02866); assay: ConA small-molecule binders, primary screen, artefact control for SMM control protein annotation, biochemical, small-molecule microarray, Alexa647 label, 635 nm (AID 1127); details: ConA-A647 binding fluorescence, higher = more signal;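 further: z combines 667 nm emission intensity with signal-to-noise across three replicate slides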
Concanavalin-A (Canavalia ensiformis), sequence (P02866 whole entry, looked up): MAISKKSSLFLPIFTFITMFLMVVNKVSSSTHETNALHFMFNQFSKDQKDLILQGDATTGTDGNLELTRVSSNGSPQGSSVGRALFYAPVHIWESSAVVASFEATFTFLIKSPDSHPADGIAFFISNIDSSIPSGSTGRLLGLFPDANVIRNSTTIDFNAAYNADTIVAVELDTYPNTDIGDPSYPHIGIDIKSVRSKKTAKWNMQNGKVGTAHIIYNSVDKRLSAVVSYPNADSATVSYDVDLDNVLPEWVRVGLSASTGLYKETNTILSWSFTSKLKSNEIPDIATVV

With `NC(=O)[C@H]1[C@@H]2C(=O)O[C@@H](c3ccccc3)[C@@H](c3ccccc3)N2[C@@H](c2ccc(O)cc2)[C@]12C(=O)Nc1ccc(C#CC3=CCCCC3)cc12` the composite z-score [1] was 0.396, the composite Z-score [2] was 0.224 (inactive) and the composite z-score [3] was -0.0273. The composite z-score [4] was -0.156, the composite z-score [5] was 0.293 and the composite z-score [6] was 2.13. The composite z-score [7] was 0.249, the composite z-score [8] was 0.662 and the composite z-score [9] was -0.758. For the same compound, the composite z-score [10] was 0.565.
For `CCc1cccc(NC(=O)O[C@H]2[C@H](OC(=O)Nc3ccccc3)[C@H](OC(=O)Nc3ccccc3)[C@@H](OC)O[C@@H]2CO)c1`, the composite z-score [1] was 0.902, the composite Z-score [2] was 1.21 (inactive) and the composite z-score [3] was 0.211. It also gave a composite z-score [4] of -0.0481, a composite z-score [5] of 0.663 and a composite z-score [6] of 2.57. It also gave a composite z-score [7] of 0.814, a composite z-score [8] of 1.29 and a composite z-score [9] of -0.539. For the same compound, the composite z-score [10] was 1.
In the case of `COc1cc2c(cc1O)C(c1cccs1)N(Cc1sc3ccccc3c1Cl)CC2` (stereo not given), the composite z-score [1] is reported as 0.931, the composite Z-score [2] is reported as -0.818 (inactive) and the composite z-score [3] is reported as 0.173. For the same compound, the composite z-score [4] was 0.0294, the composite z-score [5] was 0.587 and the composite z-score [6] was 2.04. It also gave a composite z-score [7] of 1.17, a composite z-score [8] of 1.3 and a composite z-score [9] of 0.613. The composite z-score [10] was 1.07.
In the case of `C=C(COC)C(=O)CC[C@@H](OC(=O)c1cccnc1)c1ccccc1OCCO`, the composite z-score [1] is reported as -0.726, the composite Z-score [2] is reported as 0.245 (inactive) and the composite z-score [3] is reported as 0.0237. It also gave a composite z-score [4] of -0.0681, a composite z-score [5] of 0.758 and a composite z-score [6] of 0.105. For the same compound, the composite z-score [7] was -0.377, the composite z-score [8] was -0.356 and the composite z-score [9] was 0.349. The composite z-score [10] was 0.484.
In the case of `COc1ccc(C#Cc2ccc3c(c2)[C@]2(C(=O)N3)[C@H](C(=O)Nc3nc4ccccc4s3)[C@H]3C(=O)O[C@H](c4ccccc4)[C@H](c4ccccc4)N3[C@@H]2c2ccccc2OCCO)cc1`, the composite z-score [1] is reported as 0.656, the composite Z-score [2] is reported as 0.0221 (inactive) and the composite z-score [3] is reported as 0.0942. For the same compound, the composite z-score [4] was -0.149, the composite z-score [5] was 0.564 and the composite z-score [6] was 1.46. For the same compound, the composite z-score [7] was 0.476, the composite z-score [8] was 1.25 and the composite z-score [9] was -0.0198. It also gave a composite z-score [10] of 1.13.
For `COC(=O)[C@@]1(Cc2ccccc2CN=[N+]=[N-])N=C(c2ccc(OCCCO)cc2)O[C@H]1c1ccccc1`, the composite z-score [1] was 0.0186, the composite Z-score [2] was 0.951 (inactive) and the composite z-score [3] was 0.177. The composite z-score [4] was 0.0919, the composite z-score [5] was 0.645 and the composite z-score [6] was 2.52. It also gave a composite z-score [7] of 0.717, a composite z-score [8] of 0.711 and a composite z-score [9] of 0.4. The composite z-score [10] was 0.686.
In the case of `COCCCNC(=O)[C@@]1(c2ccc([N+](=O)[O-])cc2)CC(=O)N(C(C)C)[C@@H]1c1ccc(CO)cc1`, the composite z-score [1] is reported as 0.224, the composite Z-score [2] is reported as -0.786 (inactive) and the composite z-score [3] is reported as -0.424. For the same compound, the composite z-score [4] was -0.0282, the composite z-score [5] was 0.729 and the composite z-score [6] was 0.198. The composite z-score [7] was 1.25, the composite z-score [8] was 0.353 and the composite z-score [9] was 0.454. It also gave a composite z-score [10] of -1.5.
